Results as given in PubChem BioAssay AID652095 (National Center for Advancing Translational Sciences (NCATS), 2013).
The source made the active and inactive calls.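 The calls were made as follows: active = glucocerebrosidase enzyme activity raised in patient cells of every tested mutation; inactive = no rise in glucocerebrosidase activity for any mutation.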

target: Lysosomal acid glucosylceramidase (Homo sapiens) (UniProt P04062); experiment: Extended Characterization of Activators of N370S glucocerebrosidase as a Potential Chaperone Treatment of Gaucher Disease: Quantification of GCase activity; conditions: Gaucher patient macrophages, GCase 4MU fluorescence
Description: Glucocerebrosidase (GCase) catalyzes the hydrolysis of beta-glucocerebroside to glucose and ceramide in lysosomes. Mutations in the glucocerebrosidase gene result in Gaucher disease, an autosomal recessive lysosomal storage disorder. Many of the mutations encountered in patients with Gaucher disease are missense alterations that may cause misfolding, decreased stability and/or mistrafficking of this lysosomal protein. […] These inhibitors include iminosugar analogs and other inhibitors that were discovered as part of previous work. However, the enhancement of enzyme activity by the chaperone action of an enzyme inhibitor must be balanced against the direct inhibition of the enzyme. […] In this extended characterization of our probe, we have further characterized the activity of ML198 in patient-derived cellular models of Gaucher disease. In Gaucher-derived macrophages from 17 patients, with 4 separate mutation, we quantified GCase activity using a fluorescence read-out. NIH Chemical Genomics Center [NCGC] NIH Molecular Libraries Probe Production Centers Network [MLPCN] […]
Treated cells were cultured in black 96-well plates. After adding 100 µl assay buffer (200 mM sodium acetate (pH4), 5 mM 4MU-betaGlu and protease inhibitor cocktail (Sigma), cells were incubated for 1 hr at 37 degrees C. The reaction was halted using a stop solution (1 M NaOH and 1 M Glycine) and fluorescence measured.

Lysosomal acid glucosylceramidase (Homo sapiens), sequence (P04062 40-536 N409S): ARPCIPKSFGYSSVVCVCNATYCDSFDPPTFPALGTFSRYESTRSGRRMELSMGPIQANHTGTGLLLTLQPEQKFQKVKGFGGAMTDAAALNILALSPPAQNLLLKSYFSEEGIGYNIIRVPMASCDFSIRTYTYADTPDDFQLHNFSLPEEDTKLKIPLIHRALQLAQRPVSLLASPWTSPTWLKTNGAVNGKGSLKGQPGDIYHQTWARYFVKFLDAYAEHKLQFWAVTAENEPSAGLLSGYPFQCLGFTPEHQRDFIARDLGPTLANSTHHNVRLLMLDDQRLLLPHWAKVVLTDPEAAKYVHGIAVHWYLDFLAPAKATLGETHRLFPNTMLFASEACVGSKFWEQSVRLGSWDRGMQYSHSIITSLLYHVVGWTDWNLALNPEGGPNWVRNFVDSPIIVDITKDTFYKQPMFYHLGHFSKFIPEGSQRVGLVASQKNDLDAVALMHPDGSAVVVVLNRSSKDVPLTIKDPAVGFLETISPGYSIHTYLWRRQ

SMILES	outcome
C#Cc1ccc(NC(=O)c2cnn3c(C)cc(C)nc23)cc1	active; increased
